Measurements taken from PubChem BioAssay AID504334 (NMMLSC, 2011).

Assay: AGP1-GFP expression modulators, hit retest, confirmation, cell-based, flow cytometry, S. cerevisiae, cherry pick set 3 (AID 504334);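 note: median GFP fluorescence per well by flow cytometry over the all cells gate; ratio of sample to mean DMSO control signal so DMSO = 100% not 0%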
Conditions: S. cerevisiae AGP1-GFP strain, 3 h, at 10 µM, stronger effect = higher value;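 active = response relative to DMSO over 150%; inconclusive = yeast strain with under 70 recorded events; inactive = the rest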

Percent response vs DMSO, inactive:
COc1cccc(NC(=O)CC(C)=O)c1 98.8%
C=CCNc1nc(N)c([N+](=O)[O-])c(Nc2ccccc2OC)n1 95.4%
CC(=O)NCCOc1cccc2cccnc12 101%
COc1ccc(OC)c2c(=O)cc(C(=O)O)[nH]c12 102%
CCN(CC)c1ncnc2ccc(Br)cc12 97.8%
O=C(Nc1ccc(-c2nc3ccccc3o2)cc1)c1cccnc1 100%
CC(C)Nc1ncnc2ccc(Br)cc12 99.4%
C[n+]1cccc2c(Br)ccc([O-])c21 100%
Nc1cc(C(=O)O)c(N)c2c1C(=O)c1ccccc1C2=O 102%
Cc1nc2c(O)cccc2cc1CO 99.1%
COc1cccc(N/C=C/C(=O)c2ccc(Cl)cc2)c1 93.8%
Cc1ccc(Nc2nc(N)[nH]c(=O)c2N=O)cc1 101%
COc1ccc(N/C=C/C(=O)c2ccc(Cl)cc2)cc1 98.1%
CCc1sc(C(=O)Nc2nc(-c3ccccn3)cs2)cc1C 111%
Cc1ccc(C(=O)Nc2nc(-c3ccccn3)cs2)o1 102%
CCN(CC)C(=O)Oc1cc(=O)n(C)c2ccccc12 100%
NC(=O)c1ccnc2c(O)cccc12 100%
Cc1cc(C)c(NC(=O)CC(=O)c2ccccc2)c(Cl)c1 99.4%
CNc1nc(N)c([N+](=O)[O-])c(Nc2ccccc2OC)n1 89.8%
COc1ccccc1Nc1nc(NCCC(C)C)nc(N)c1[N+](=O)[O-] 104%
COc1ccc(NC(=O)ON=C2c3ccccc3-c3ccccc32)cc1 98.1%
CC(=O)C(CC(=O)N1CCCC1)C(=O)Nc1ccc(Cl)cc1 (centres undefined) 100%
COc1cc(=O)n(C)c2c(O)cccc12 98.1%
CC(=O)Nc1ccc(-c2nc3cc(Cl)ccc3o2)cc1 96.1%
CC(=O)Nn1cnc2c(c1=O)C1(CCCCC1)Cc1ccccc1-2 104%
O=C(Nc1ccccc1)O/N=C1\CCCCC1c1ccc([N+](=O)[O-])cc1[N+](=O)[O-] (centres undefined) 102%
Cc1cn2c(N)c(C=C3C=C(Cl)C(=O)C(Cl)=C3)c(=O)nc2s1 101%
C/C(=C\C(=O)c1ccccc1)Nc1cccc(O)c1 97.1%
Nc1ccc(O)c2c1C(=O)c1ccccc1C2=O 103%
O=c1cc(C(F)(F)F)[nH]c2c(OC(F)(F)F)cccc12 99.4%
C=CCNc1ncnc2ccc(Br)cc12 101%
Nc1ncnc(Nc2cc(Cl)cc(Cl)c2)c1[N+](=O)[O-] 98.8%
Cc1ccc2c(Cl)cc(Cl)c(O)c2n1 109%
COC(=O)COc1c(Cl)cc(Cl)c2ccc(C)nc12 105%
Cc1ccc2c(Cl)cc(Cl)c(OCC(=O)O)c2n1 109%
COc1ccc(OC)c(N/C(C)=C/C(=O)c2ccccc2)c1 99.8%
CC1=CN2C(=N)/C(=C/c3ccc(C)o3)C(=O)N=C2S1 98.1%
CCc1c(C)nc2c(OC)cccc2c1Cl 99.4%
COCCNc1nc(N)c([N+](=O)[O-])c(Nc2ccc(F)cc2)n1 101%
